Source: PubChem (The Scripps Research Institute Molecular Screening Center)
The list is not random: actives were taken first. Their share in the collection is about 1.1%.
NR5A2 inv ag = suppresses constitutive activity of human LRH-1; O00482; 360,000 compounds, 0.13% hits; AID 602396; HEK293T StAR-luciferase reporter, LRH-1 transfected, 24 h; inhibition, % at 3.6 µM;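 active means inhibition above the mean inhibition of all tested compounds plus 3 SD, cut at about 73% in these data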;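 further: 0% = DMSO wells and 100% = reporter-only cells lacking LRH-1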
GalR3 antag = human GalR3 antagonism; AID 651719; HEK293 GalR3-CNG cAMP membrane potential fluorescence; galR3 body fused to GalR1 C-terminus; inhibition, % at 3 µM; 360,000 compounds, 0.44% hits; O60755;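 active means inhibition above the screen-wide average plus 3 SD, cut at about 13% in these data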;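 further: forskolin and galanin both at EC90 stimulate the cells; cAMP rise reported by CNG channel membrane potential dye signal; 0% = forskolin plus galanin with DMSO and 100% = forskolin alone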
SRC1 inh = inhibits human SRC1 coactivator. Q15788. HEK293 GAL4-SRC1 luciferase reporter, luminescence. inhibition, % at 3.6 µM. 360,000 compounds, 0.12% hits;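 active means inhibition above the campaign mean plus 3 SD, with each screening campaign given its own cutoff, cut at about 60% in these data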;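 further: 0% = DMSO treated cells and 100% = gossypol at 36 µM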
NCOA3 inh = inhibitors of human steroid receptor coactivator 3 (SRC3) | Q9Y6Q9 | HEK293 GAL4-SRC3 luciferase reporter, luminescence | inhibition, % at 3.6 µM | 360,000 compounds, 0.17% hits;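 active means inhibition above a per-campaign cutoff, the mean of all compounds plus 3 SD, cut at about 60% in these data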;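 further: 0% = DMSO-treated cells and 100% = gossypol-treated cells at 36 µM; higher means less SRC3-driven luciferase light from the GAL4 reporter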
NCOA2 inhibitor = human SRC2 (NCOA2) inhibition. HEK293 GAL4-SRC2 luciferase reporter, luminescence. inhibition, % at 9 µM. 370,000 compounds, 0.17% hits. AID 651957;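 active means inhibition above the mean inhibition of all tested compounds plus 3 SD, set per campaign, cut at about 52% in these data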;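 further: 0% = DMSO treated cells and 100% = cells given Gossypol at 36 µM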
NR2F2 inh = blocks human COUP-TFII nuclear receptor. AID 686940. 370,000 compounds, 0.7% hits. inhibition, % at 8.6 µM. P24468. HEK293T NGFI-A luciferase reporter, luminescence;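 active means inhibition above a per-plate cutoff, mean inhibition of test wells between control levels plus 3 SD, cut at about 38% in these data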;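 further: cells cotransfected with COUP-TFII expression vector driving the NGFI-A reporter; 0% = median of COUP-TF2 test wells and 100% = reporter-only cells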
VP16 Luc counter = VP16 inhibition counter-screen for COUP-TFII | shares compounds with NR2F2 inh | HEK293 Gal4-VP16 luciferase reporter, luminescence | inhibition, % at 8.5 µM | 2,500 compounds, 25% hits | AID 687007; in the data active means inhibition above about 13%
COUP-TFII conf = COUP-TFII (NR2F2) inhibition, confirmation assay. shares compounds with NR2F2 inh. HEK293 NGFI-A luciferase reporter, luminescence. inhibition, % at 8.5 µM. 2,500 compounds, 45% hits;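 active means mean inhibition over three repeats above a set limit taken from the earlier primary screen, cut at about 38% in these data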;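 further: 100% = cells given the luciferase reporter alone without the COUP-TF2 vector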
* = called active by the depositor; . = not tested or not shown.

SMILES | NR5A2 inv ag | GalR3 antag | SRC1 inh | NCOA3 inh | NCOA2 inhibitor | NR2F2 inh | VP16 Luc counter | COUP-TFII conf
O=C(Nc1ccc2c(c1)OCO2)c1ccc(Br)c(S(=O)(=O)N2CCCC2)c1 | -20.4 | -3.7 | -2.6 | 2.3 | 1.1 | 42.8* | -34.0 | -14.2
O=C(NC1CCCC1)C1CCC(CNS(=O)(=O)c2cccs2)CC1 (configuration not stated) | 1.6 | 1.1 | -0.8 | 6.2 | -39.1 | -5.1 | . | .
COc1ccc(OCc2cc(C(=O)N3CCCC(CO)C3)no2)c2ccccc12 (configuration not stated) | -80.5 | -0.9 | -88.2 | -78.5 | -53.2 | -36.7 | . | .
COc1ccccc1N1CCN(C(=O)CSc2nnc3n2C(C)(C)Cc2ccccc2-3)CC1 | 25.8 | -7.9 | 9.4 | 38.6 | 28.5 | 63.2* | 4.2 | 44.6*
Cn1c(=O)n(C)c2cc([N+](=O)[O-])c(N3CCN(C(=O)c4ccccc4Br)CC3)cc21 | 15.3 | -5.6 | 14.4 | 13.2 | 3.5 | 27.6 | . | .
O=C(O)CCCc1ccc2c(c1)CCc1ccccc1-2 | -9.3 | -3.4 | 16.8 | 19.3 | 73.5* | 75.2* | 56.8* | 48.8*
Cc1cc(C)c(C#N)c(SCc2nnc(-c3ccccc3)o2)n1 | 86.9* | -2.4 | 79.9* | 79.1* | 66.9* | 81.3* | 56.8* | 91.8*
N=C1/C(=C/c2ccc(-c3cccc(C(=O)O)c3)o2)C(=O)N=C2SC=C(c3ccccc3)N12 | -34.6 | -0.1 | -30.6 | 1.4 | -22.7 | 7.1 | . | .
CC1=C(C(=O)OCc2ccc3c(c2)OCO3)C(c2ccc(F)cc2)NC(=O)N1 (configuration not stated) | 60.4 | 4.9 | 73.8* | 60.8 | 43.9 | 38.2* | 23.4* | 27.7
CCOc1ccc(CNC(=O)c2ccc3nc(N4CCOCC4)sc3c2)cc1 | -11.1 | 4.2 | -38.0 | -13.1 | -16.7 | -1.1 | . | .
CC(C)(C)c1ccc(CNc2nc(-c3ccccn3)nnc2-c2ccccc2)cc1 | . | . | . | . | . | 49.1* | 9.2 | 16.2
Cc1ccc(NC(=O)C2CCN(S(=O)(=O)c3c(C)noc3/C=C/c3ccco3)CC2)nc1 | 2.3 | -3.5 | 20.6 | 13.9 | 38.7 | 39.0* | -0.4 | 22.0
c1ccc(CCSc2nnc(-c3cccnc3)n2Cc2ccccc2)cc1 | . | . | . | . | -7.5 | -4.8 | . | .
Cc1nc(N2CCN(c3ccccn3)CC2)c2c(C)c(C(=O)Nc3c(F)cc(F)cc3Br)sc2n1 | -24.6 | -6.6 | -4.1 | 6.6 | -7.5 | 42.2* | -0.2 | 25.1
COCCCN=C1NN=C(c2cc(C)n(-c3ccccc3F)c2C)CS1 | -113.5 | -6.2 | -42.2 | -30.8 | -53.4 | 4.5 | . | .
C#CCN(CC=C)Cc1ccc(OC)cc1OC | . | . | . | . | -18.0 | -40.9 | . | .
Cc1ccc(F)cc1CNC(=O)c1cc(COc2ccc3ncccc3c2)on1 | -3.9 | -10.3 | 1.1 | 14.7 | 21.2 | 41.1* | 6.1 | 49.5*
CCCCCCn1c(=O)[nH]c2c(c1=O)CCC2 | -10.7 | -1.4 | -2.0 | 11.2 | 11.7 | -28.0 | . | .
COc1ccc(OC)c(S(=O)(=O)N2CCCC(C(=O)Nc3c(C)n(C)n(-c4ccccc4)c3=O)C2)c1 (configuration not stated) | . | . | . | . | -10.3 | -3.1 | . | .
O=C(Nc1ccc(NS(=O)(=O)c2ccccc2)cc1)c1ccc(Cl)cc1 | 10.5 | 0.5 | 2.5 | 16.4 | 12.3 | -13.4 | . | .
COc1ccc(CCNC(=S)N2CCC(C(=O)c3ccc(F)cc3)CC2)cc1OC | 17.3 | -3.5 | -19.7 | 26.7 | 36.6 | 43.2* | 5.2 | 27.4
CCN(CC)S(=O)(=O)c1cc(NC(=O)Cc2ccc(S(=O)(=O)N3CCOCC3)s2)ccc1Cl | 25.3 | -3.5 | 13.5 | 21.7 | 31.8 | 64.0* | 2.9 | 29.5
Cc1ccc(NC(=O)C2CCN(c3ncnc4sc(C)c(C)c34)CC2)cc1S(=O)(=O)N(C)C | -2.9 | 2.9 | 24.4 | 35.2 | 4.0 | 48.4* | 8.5 | 30.5
OCCN1CCCC12CCC(c1ccccc1)CC2 (configuration not stated) | . | . | . | . | 18.0 | -6.9 | . | .
O=C(NCCc1ccccc1)c1ccc(Cl)c(S(=O)(=O)N2CCCC2)c1 | -16.5 | . | -26.0 | -45.3 | . | . | . | .
